Data taken from PubChem BioAssay (NCATS).
Where “and” joins values, the source holds several entries; their conditions need not be identical. Equal entries are not always repeated. Records with an inconclusive call do not appear. Some structures have more than one record in an assay (separate samples or runs), and their calls can disagree. Calls of active or inactive are those of the source. Unless noted, the call rests on the fitted dose curve.

Tests used:
[1] = qHTS for Inhibitors of the Functional Ribonucleoprotein Complex (vRNP) of Lassa (LASV) Arenavirus: LASV Primary Screen - GLuc reporter signal (AID 1347082; calls by dose curve; tested in HEK293 reporter line; further: on the % scale 0 is the no-effect control and ±100 the full control effect; nearly all actives have a fitted effect of over 60% in size)
[2] = qHTS for Inhibitors of the Functional Ribonucleoprotein Complex (vRNP) of Lassa (LASV) Arenavirus: Viability assay - alamar blue signal for LASV Primary Screen (AID 1347083; calls by dose curve; tested in HEK293 reporter line; further: on the % scale 0 is the no-effect control and ±100 the full control effect; nearly all actives have a fitted effect of over 80% in size)
[3] = qHTS for Inhibitors of the Functional Ribonucleoprotein Complex (vRNP) of Lymphocytic Choriomeningitis Arenaviruses (LCMV): Viability assay - alamar blue signal for LCMV Primary Screen (AID 1347085; calls by dose curve; tested in HEK293 reporter line; further: on the % scale 0 is the no-effect control and ±100 the full control effect; nearly all actives have a fitted effect of over 80% in size)
[4] = target: Nucleoprotein (Lymphocytic choriomeningitis virus (strain Armstrong)) (UniProt P09992); assay: qHTS for Inhibitors of the Functional Ribonucleoprotein Complex (vRNP) of Lymphocytic Choriomeningitis Arenaviruses (LCMV): LCMV Primary Screen - GLuc reporter signal (AID 1347086); further: on the % scale 0 is the no-effect control and ±100 the full control effect; nearly all actives have a fitted effect of over 70% in size
[5] = target: Cytochrome P450 3A4 (Homo sapiens) (UniProt P08684); assay: qHTS Assay for Inhibitors and Substrates of Cytochrome P450 3A4 (AID 884; active means well fitted curve in the direction sought with a large enough effect; an effect the other way counts as inactive or inconclusive; further: potency means the concentration at half of the fitted maximal effect; nearly all actives have a fitted effect of over 50% in size)
Outline: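 20 nM human CYP3A4 with 25 uM Luciferin-PPXE (at KM) in 200 mM KPO4, preincubated 10 min with compound; NADPH regeneration started a 60 min RT reaction. Luciferin detected by luminescence, normalized to 57 uM ketoconazole as full inhibition.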

[6] = target: Cytochrome P450 3A4 (Homo sapiens) (UniProt P08684); assay: qHTS Assay for Activators of Cytochrome P450 3A4 (AID 885; active means well fitted curve in the direction sought with a large enough effect; an effect the other way counts as inactive or inconclusive; further: nearly all actives have a fitted effect of over 65% in size)
Outline: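 Signal was normalized against complete inhibition by 57 uM ketoconazole. The reaction used 20nM CYP3A4 with 25uM Luciferin-PPXE, 10-min compound preincubation and a 60-min NADPH-supported step at RT.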

[7] = qHTS Assay for Lipid Storage Modulators (AID 1519); conditions: Drosophila S3 cells, BODIPY lipid droplet/cell ratio, laser cytometry, cells loaded with oleic acid; on activity change, negative = inhibition: on the % scale 0 is the no-effect control and ±100 the full control effect
Outline: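 Cells seeded at 5,000 per well were treated with compounds over a concentration series and loaded with oleic acid (400 uM, as added). Lipid droplet fluorescence (488 nm excitation, 500-530 nm channel) was read by laser-scanning cytometry and normalized to 20 uM Triacsin C.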

[8] = target: Ubiquitin carboxyl-terminal hydrolase 1 (Homo sapiens) (UniProt O94782); assay: Inhibitors of USP1/UAF1: Pilot qHTS (AID 504865; active means well fitted curve in the direction sought with a large enough effect; an effect the other way counts as inactive or inconclusive;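 further: rhodamine fluorescence freed from ubiquitin-rhodamine substrate followed over time; top concentration of the series differs between compounds; on the % scale 0 is the no-effect control and ±100 the full control effect; nearly all actives have a fitted effect of over 35% in size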)
Outline: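 USP1/UAF1 complex at 1 nM preincubated 15 min at room temperature with compound, then Ub-Rho substrate added at 150 nM final. Fluorescence (480/540 nm) read kinetically in 50 mM HEPES pH 7.8, 0.5 mM EDTA, 1 mM TCEP, 0.1 mg/ml BSA, 0.01% Tween-20.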

[9] = Primary qHTS for Huh7 cytotoxicity: counterscreen for inhibitors of MERS-S pseudotyped particle cell entry (AID 1479147); conditions: outcome: dose series up to 57.1 µM unless noted; on activity change, negative = cytotoxicity: on the % scale 0 is the no-effect control and ±100 the full control effect
[10] = Primary qHTS for inhibitors of MERS-S pseudo-typed particle cell entry (AID 1479149); further: nearly all actives have a fitted effect of over 60% in size; on activity change, negative = inhibition: on the % scale 0 is the no-effect control and ±100 the full control effect
[11] = Primary qHTS for Vero E6 cytotoxicity: counterscreen for inhibitors of SARS-S pseudo-typed particle cell entry (AID 1479150); conditions: outcome: dose series up to 57.1 µM unless noted; on activity change, negative = cytotoxicity: on the % scale 0 is the no-effect control and ±100 the full control effect
[12] = Cytotoxicity counterscreen for inhibitors of SARS-CoV-2 cell entry (AID 1645845); further: nearly all actives have a fitted effect of over 50% in size; further: potency means the concentration at half of the fitted maximal effect
Outline: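 48 h compound treatment (after 1 h preincubation), HEK293-ACE2 cells, 37 C/5% CO2; ATP luminescence endpoint; normalized to cell wells and media blanks.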

[13] = target: Alpha-galactosidase (Coffea arabica) (UniProt Q42656); assay: Counterscreen for Glucocerebrosidase Inhibitors: qHTS Assay for Coffee Bean alpha-Galactosidase at pH 4.5 (AID 957; active means well fitted curve in the direction sought with a large enough effect; an effect the other way counts as inactive or inconclusive;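 further: plate controls were enzyme alone for no effect and no enzyme for full effect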)
Outline: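 Coffee bean enzyme (2 nM) with 80 uM 4-methylumbelliferyl alpha-D-galactopyranoside in 50 mM citric acid, 0.005% Tween-20, pH 4.5, 20 min at room temperature; compounds 0.7 nM–77 uM. Stopped at pH 10, fluorescence 365/440 nm; AC50 from Hill fits.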

[14] = target: Alpha-galactosidase (Coffea arabica) (UniProt Q42656); assay: Counterscreen for Glucocerebrosidase Inhibitors: qHTS Assay for Coffee Bean alpha-Galactosidase at pH 5.9 (AID 998; active means well fitted curve in the direction sought with a large enough effect; an effect the other way counts as inactive or inconclusive;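 further: plate controls were uninhibited enzyme for no effect and no-enzyme basal signal for full effect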)
Outline: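 Compounds were titrated from 0.7 nM to 77 uM against green coffee bean alpha-galactosidase (2 nM) using 80 uM fluorogenic 4-methylumbelliferyl substrate. After 20 min at room temperature, reactions were stopped at pH 10 and read by fluorescence.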

[15] = Validation screen for inhibitors of Lassa infection (AID 463096); further: potency means the concentration at half of the fitted maximal effect
[16] = Inducers of the Endoplasmic Reticulum Stress Response (ERSR) in human glioma: Validation (AID 504836; active means well fitted curve in the direction sought with a large enough effect; an effect the other way counts as inactive or inconclusive; further: 0% is about no effect)
Outline: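 ERSR induction read as luciferase luminescence (Bright-Glo, 10 min at room temperature) in stably transfected human U87-MG glioma cells exposed to compounds for 16 h, using GRP78 as sensor.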

[17] = Confirmatory qHTS to identify inhibitors of SARS-CoV-2 cell entry (AID 1645844); further: potency means the concentration at half of the fitted maximal effect; nearly all actives have a fitted effect of over 45% in size
Outline: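 Luminescence from a luciferase reporter, read 48 hr after pseudotyped-particle addition, gives entry signal, normalised to spike-bearing PP wells and bald PP lacking fusion protein wells. Cells are Expi293F stably expressing human ACE2, compound-pretreated 1 hr.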

[18] = Primary qHTS to identify inhibitors of SARS-CoV-2 cell entry (AID 1645846); conditions: activity change, negative = inhibition: at 57.1 µM (top of the series) unless noted; further: nearly all actives have a fitted effect of over 45% in size
Outline: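 HEK293 cells stably expressing human ACE2, pre-treated 1 h with compound, then infected with MLV particles pseudotyped with Wuhan-Hu-1 spike (C-terminal 19-aa truncation). Luciferase luminescence after 48 h at 37 °C, normalised to spike PP and bald PP.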

[19] = VSVG counterscreen qHTS to identify inhibitors of SARS-CoV-2 cell entry (AID 1645847); further: potency means the concentration at half of the fitted maximal effect; nearly all actives have a fitted effect of over 65% in size
Outline: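 HEK293-ACE2 cells (Expi293F, human ACE2) pretreated 1 h with compound, then infected with MLV-based VSV-G pseudotyped particles for 48 h at 37 C; luciferase luminescence normalized to VSV-G PP and bald PP wells.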

[20] = Primary qHTS for inhibitors of SARS-S pseudo-typed particle cell entry (AID 1479145); further: nearly all actives have a fitted effect of over 45% in size

Chain of Nucleoprotein (Lymphocytic choriomeningitis virus (strain Armstrong)) (P09992 whole entry, looked up): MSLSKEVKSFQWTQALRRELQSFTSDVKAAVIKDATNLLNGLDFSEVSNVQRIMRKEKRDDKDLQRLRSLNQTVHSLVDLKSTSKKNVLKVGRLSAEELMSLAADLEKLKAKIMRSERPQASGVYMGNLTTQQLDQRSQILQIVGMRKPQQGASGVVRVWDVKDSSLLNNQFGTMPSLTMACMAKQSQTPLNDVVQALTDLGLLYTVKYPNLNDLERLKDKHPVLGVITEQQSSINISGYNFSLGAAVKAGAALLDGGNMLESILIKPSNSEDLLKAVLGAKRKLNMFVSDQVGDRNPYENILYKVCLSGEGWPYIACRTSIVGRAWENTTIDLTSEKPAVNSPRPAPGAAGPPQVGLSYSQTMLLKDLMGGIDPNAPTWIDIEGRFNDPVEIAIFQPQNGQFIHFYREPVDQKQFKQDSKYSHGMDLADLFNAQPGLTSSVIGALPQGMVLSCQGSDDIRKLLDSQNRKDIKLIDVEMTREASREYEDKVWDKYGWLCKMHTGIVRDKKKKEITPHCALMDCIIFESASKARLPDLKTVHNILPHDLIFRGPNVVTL
Chain of Cytochrome P450 3A4 (Homo sapiens) (P08684 whole entry, looked up): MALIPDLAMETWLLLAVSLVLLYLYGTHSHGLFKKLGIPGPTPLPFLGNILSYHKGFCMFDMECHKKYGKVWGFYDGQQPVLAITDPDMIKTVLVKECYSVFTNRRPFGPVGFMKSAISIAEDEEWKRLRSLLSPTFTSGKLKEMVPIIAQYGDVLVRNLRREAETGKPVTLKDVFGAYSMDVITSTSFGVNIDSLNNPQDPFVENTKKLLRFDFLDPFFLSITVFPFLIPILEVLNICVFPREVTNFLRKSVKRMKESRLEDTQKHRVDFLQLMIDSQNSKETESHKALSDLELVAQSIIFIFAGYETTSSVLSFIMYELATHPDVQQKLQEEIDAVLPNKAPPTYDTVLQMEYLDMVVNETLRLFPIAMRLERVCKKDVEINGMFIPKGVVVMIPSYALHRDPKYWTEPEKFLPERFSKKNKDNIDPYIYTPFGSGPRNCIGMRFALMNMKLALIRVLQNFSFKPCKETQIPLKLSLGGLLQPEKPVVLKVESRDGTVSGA
Chain of Alpha-galactosidase (Coffea arabica) (Q42656 whole entry, looked up): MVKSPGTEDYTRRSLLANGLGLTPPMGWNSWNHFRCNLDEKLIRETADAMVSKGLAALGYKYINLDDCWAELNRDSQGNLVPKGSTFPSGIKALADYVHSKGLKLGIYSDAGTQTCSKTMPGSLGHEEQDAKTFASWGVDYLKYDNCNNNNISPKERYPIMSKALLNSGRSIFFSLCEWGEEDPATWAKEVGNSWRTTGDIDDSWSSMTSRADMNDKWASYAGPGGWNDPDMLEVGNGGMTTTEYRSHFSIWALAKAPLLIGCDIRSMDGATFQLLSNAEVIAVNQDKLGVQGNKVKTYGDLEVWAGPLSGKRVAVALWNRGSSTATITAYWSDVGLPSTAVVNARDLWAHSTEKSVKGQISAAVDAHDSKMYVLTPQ
Chain of Ubiquitin carboxyl-terminal hydrolase 1 (Homo sapiens) (O94782 whole entry, looked up): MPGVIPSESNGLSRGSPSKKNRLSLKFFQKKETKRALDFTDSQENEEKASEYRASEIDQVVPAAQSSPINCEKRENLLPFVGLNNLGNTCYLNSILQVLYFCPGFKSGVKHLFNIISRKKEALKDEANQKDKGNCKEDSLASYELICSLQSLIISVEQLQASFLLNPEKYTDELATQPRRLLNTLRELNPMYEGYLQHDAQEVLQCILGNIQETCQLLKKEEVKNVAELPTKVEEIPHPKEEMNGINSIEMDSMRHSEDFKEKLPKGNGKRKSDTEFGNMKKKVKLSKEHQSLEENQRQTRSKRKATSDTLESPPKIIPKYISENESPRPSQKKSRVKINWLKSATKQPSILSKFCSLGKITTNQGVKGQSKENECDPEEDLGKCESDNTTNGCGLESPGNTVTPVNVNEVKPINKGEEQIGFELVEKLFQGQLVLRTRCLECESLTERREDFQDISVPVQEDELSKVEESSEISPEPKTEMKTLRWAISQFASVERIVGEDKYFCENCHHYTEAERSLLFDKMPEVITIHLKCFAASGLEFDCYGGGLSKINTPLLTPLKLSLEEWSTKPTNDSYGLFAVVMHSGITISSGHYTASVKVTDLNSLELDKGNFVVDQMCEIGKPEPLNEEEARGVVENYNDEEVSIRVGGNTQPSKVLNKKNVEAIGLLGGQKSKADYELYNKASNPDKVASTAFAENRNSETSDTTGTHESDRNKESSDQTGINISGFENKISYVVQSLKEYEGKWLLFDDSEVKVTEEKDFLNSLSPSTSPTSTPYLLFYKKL

COc1ccc2[nH]c3c(c2c1)CCNC3C (stereo not given)
inactive: Potency [1] | Potency [2] | Potency [3] | Potency [4]

O=C(O)Cc1c[nH]c2ccccc12
inactive: Potency [1] | Potency [2] | Potency [3] | Potency [4]

CC1=C(O)C(=O)[C@@H]2O[C@@H]2C1=O
inactive: Potency [1] | Potency [2] | Potency [3] | Potency [4]

C[N+]1([O-])CCC[C@@H]1c1cccnc1 (stereo not given in full)
inactive: Potency [1] | Potency [2] | Potency [3] | Potency [4]

C[C@H]1CC[C@@H]2N(C1)C[C@H]1[C@@H]3C[C@H]4[C@@H](CC(=O)[C@H]5C[C@@H](O)CC[C@@]54C)[C@@H]3CC[C@H]1[C@]2(C)O
inactive: Potency [1] | Potency [2] | Potency [3] | Potency [4]

CN(C)Cc1c[nH]c2ccccc12
active: Potency [5] 15.8 µM
inactive: Potency [6] | activity change, negative = inhibition ([7]; at 25.7 µM (top of the series)) -1.33% | Potency [8] | Potency [1] | Potency [2] | Potency [3] | Potency [4]
-14%: max response ([7]; measured here: cell count channel max response) | max response ([7]; measured here: lipid channel max response)

O=c1cc(-c2ccc(O)c(O)c2)oc2cc(O[C@@H]3O[C@H](CO)[C@@H](O)[C@H](O)[C@H]3O)cc(O)c12
inactive: Potency [1] | Potency [2] | Potency [3] | Potency [4]

Cc1[nH]c(C=C2C(=O)Nc3ccc(S(=O)(=O)N(C)c4cccc(Cl)c4)cc32)c(C)c1C(=O)N1CCN(C)CC1
inactive: Potency [1] | Potency [2] | Potency [3] | Potency [4]

O=C(O)c1nc(=O)[nH]c(=O)[nH]1
inactive: Potency [1] | Potency [2] | Potency [3] | Potency [4] | outcome [9] inactive [at 0.573 µM] | outcome [10] inactive [at 0.573 µM] | activity change, negative = cytotoxicity [11] 2.99% [at 0.573 µM] | Potency [12]

COc1ccc(/C=C/C(=O)Nc2ccccc2C(=O)O)cc1OC
active: Potency [15] 2.82 µM | Potency [17] 429 nM | Potency [19] 857 nM
17.8 µM (active) and inactive: Potency [12]
-78.6% and -67.4%: activity change, negative = inhibition [18]
inactive: outcome [13] | outcome [14] | outcome [16] | Potency [1] | Potency [2] | Potency [3] | Potency [4] | outcome [9] | Potency [10] | outcome [11]

CCCCCCCCCCCC(=O)OCC(O)CO (stereo not given)
inactive: Potency [1] | Potency [2] | Potency [3] | Potency [4] | Potency [20] | outcome [9] | Potency [10] | outcome [11] | Potency [12] | Potency [18]

CCCCCCCCCCCCCCCC(=O)OC[C@@H](NC(=O)C(Cl)Cl)[C@H](O)c1ccc([N+](=O)[O-])cc1
inactive: Potency [1] | Potency [2] | Potency [3] | Potency [4] | Potency [20] | outcome [9] | Potency [10] | outcome [11] | Potency [12] | Potency [18]

CCCC1O[C@@H]2C[C@H]3[C@@H]4CCC5=CC(=O)C=C[C@]5(C)[C@H]4[C@@H](O)C[C@]3(C)[C@]2(C(=O)CO)O1 (stereo not given in full)
-23.4%: activity change, negative = inhibition [18]
inactive: outcome [13] | outcome [14] | outcome [16] | Potency [1] | Potency [2] | Potency [3] | Potency [4] | Potency [20] | outcome [9] | Potency [10] | outcome [11] | Potency [12]

CC(=O)O[C@H]1CC2(C)[C@@H](C[C@@H](O)[C@H]3[C@@]4(C)CC[C@@H](O)[C@@H](C)[C@@H]4CC[C@@]32C)C1=C(CCC=C(C)C)C(=O)O (stereo not given in full)
inactive: Potency [15] | outcome [16] | Potency [1] | Potency [2] | Potency [3] | Potency [4] | Potency [20] | outcome [9] | Potency [10] | outcome [11] | Potency [12]
-17.3%: activity change, negative = inhibition [18]

Cc1cn([C@@H]2C[C@@H](O)[C@H](CO)O2)c(=O)[nH]c1=O
inactive: Potency [1] | Potency [2] | Potency [3] | Potency [4] | Potency [20] | outcome [9] | Potency [10] | outcome [11]
-18% and -32.2%: activity change, negative = inhibition [18]

NCCCC(=O)O
inactive: outcome [16] | Potency [1] | Potency [2] | Potency [3] | Potency [4] | Potency [20]

C[Se]CC[C@H](N)C(=O)O
inactive: Potency [1] | Potency [2] | Potency [3] | Potency [4] | Potency [20] | outcome [9] inactive [at 26.4 µM] | Potency [10] | outcome [11] | Potency [12]

COc1cc(C)c(C=CC(C)=CC=CC(C)=CC(=O)O)c(C)c1C
inactive: Potency [1] | Potency [2] | Potency [3] | Potency [4] | Potency [20] | outcome [9] | Potency [10] | outcome [11] | Potency [12] | Potency [18]

CCN(C(=O)c1c(O)c2c(Cl)cccc2n(C)c1=O)c1ccccc1
inactive: Potency [1] | Potency [2] | Potency [3] | Potency [4] | Potency [20] | outcome [9] | Potency [10] | outcome [11] | Potency [12]
-55.1% and -33%: activity change, negative = inhibition [18]

C[N+](C)(C)CCO
-23.8% [at 114 µM]: activity change, negative = inhibition [18]
inactive: Potency [6] | outcome [13] | outcome [14] | Potency [15] | outcome [16] | Potency [1] | Potency [2] | Potency [3] | Potency [4] | Potency [20] | outcome [9] inactive [at 114 µM] | Potency [10] | outcome [11] inactive [at 114 µM] | Potency [12]
